According to PubChem BioAssay:
“And” between values parts separate entries of the source, which are not always exact repeats. Equal values may be shown once. Results filed as inconclusive are left out. For part of these data: Measured potencies and affinities stand elsewhere. The source made the active and inactive calls. Unless noted, the rule behind the calls is not given here.

Tests used:
[1] = blockers of polyQ-driven CASP3 activation – cell-based (AID 1583); conditions: polyglutamine-induced caspase-3 activation, cell assay; stronger effect = higher value;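 tested at 10 µM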
[2] = yeast 75Q aggregation reduction – 75Q-TubU reporter (AID 1593); conditions: Yeast 75Q polyglutamine aggregation reporter
[3] = restoration of touch response, mutant HTT neurons – whole organism, C. elegans mechanosensory neurons, N-terminal huntingtin (AID 1599); conditions: C. elegans polyQ-huntingtin mechanosensory neurons, stronger effect = higher value
[4] = blockers of cytochrome c efflux from mitochondria – biochemical, purified mitochondria (AID 1603); conditions: stronger effect = lower value;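 note: mouse liver mitochondria challenged with calcium chloride; signal normalized to the plate average as 100%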
[5] = polyglutamine aggregate formation blockers (AID 1604); conditions: polyglutamine-induced protein aggregation inhibition assay; stronger effect = higher value; tested at 2.5 µM
[6] = glutamate transport activators, MN-1 cells, MN-1 cell line (AID 1612); conditions: MN-1 motor neuron cells, stronger effect = higher value;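 note: tested at 1 µM final; 0% = mean of DMSO vehicle wells on each plate; positive means more glutamate uptake than control and negative means less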
[7] = GFP-Q80 aggregate reduction, neuronal-like cells, cell-based, NGF-treated PC12, GFPQ80 (AID 1614); conditions: PC12 NGF-treated GFP-polyQ80 inclusion reduction;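 note: lower means fewer inclusions and 0 means no inclusions at all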
[8] = 75Q-TubH aggregate inhibition, S. cerevisiae, yeast (AID 1616); conditions: S. cerevisiae 75Q-TubH polyglutamine aggregation suppression; stronger effect = higher value
[9] = compounds altering viability of human ES cells (AID 493140); conditions: human embryonic stem cell survival screen; stronger effect = higher value;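 note: cells exposed to compounds for four days before counting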
[10] = compounds altering circadian rhythm period length – cell-based, LOPAC library, luminescence reporter (AID 2774); conditions: circadian reporter cells, at 7 µM, actives lie on both sides;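 note: values are relative to mean of DMSO wells on each plate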
[11] = target: ATP-dependent translocase ABCB1 (Homo sapiens) (UniProt P08183); experiment: P-glycoprotein substrate transport blockade – cell-based (AID 377; in the data active = fluorescence slope change above about 50%); conditions: MDR1-expressing cells, fluorescent substrate accumulation slope; stronger effect = higher value; concentration not given here
[12] = human hepatoma cell viability loss – ATP luminescence, cytotoxicity control for P. falciparum antimalarial project, primary screen (AID 2303;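 active = inhibition above 50%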;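 note: 0% = DMSO wells and 100% = digitonin-killed cells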); conditions: HepG2 viability, 24-48 h, at 10 µM, stronger effect = higher value
[13] = target: L-lactate dehydrogenase (Plasmodium falciparum (isolate CDC / Honduras)) (UniProt Q27743); experiment: PfLDH activity inhibition – cell lysate, 3D7 strain, counter-screen for P. falciparum growth inhibition project (AID 2304);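 note: 0% = vehicle and 100% = reference inhibitor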; conditions: P. falciparum 3D7 crude extract, LDH APAD/NBT absorbance; at 2 µM; stronger effect = higher value
[14] = inhibition of 3D7 malaria parasite growth – strain 3D7 (AID 2306);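 note: 0% = DMSO wells and 100% = chloroquine plus artemisinin control wells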; conditions: P. falciparum 3D7 erythrocytic growth, LDH absorbance, 72 h; at 2 µM; stronger effect = higher value

ATP-dependent translocase ABCB1 (Homo sapiens), sequence (P08183 whole entry, looked up): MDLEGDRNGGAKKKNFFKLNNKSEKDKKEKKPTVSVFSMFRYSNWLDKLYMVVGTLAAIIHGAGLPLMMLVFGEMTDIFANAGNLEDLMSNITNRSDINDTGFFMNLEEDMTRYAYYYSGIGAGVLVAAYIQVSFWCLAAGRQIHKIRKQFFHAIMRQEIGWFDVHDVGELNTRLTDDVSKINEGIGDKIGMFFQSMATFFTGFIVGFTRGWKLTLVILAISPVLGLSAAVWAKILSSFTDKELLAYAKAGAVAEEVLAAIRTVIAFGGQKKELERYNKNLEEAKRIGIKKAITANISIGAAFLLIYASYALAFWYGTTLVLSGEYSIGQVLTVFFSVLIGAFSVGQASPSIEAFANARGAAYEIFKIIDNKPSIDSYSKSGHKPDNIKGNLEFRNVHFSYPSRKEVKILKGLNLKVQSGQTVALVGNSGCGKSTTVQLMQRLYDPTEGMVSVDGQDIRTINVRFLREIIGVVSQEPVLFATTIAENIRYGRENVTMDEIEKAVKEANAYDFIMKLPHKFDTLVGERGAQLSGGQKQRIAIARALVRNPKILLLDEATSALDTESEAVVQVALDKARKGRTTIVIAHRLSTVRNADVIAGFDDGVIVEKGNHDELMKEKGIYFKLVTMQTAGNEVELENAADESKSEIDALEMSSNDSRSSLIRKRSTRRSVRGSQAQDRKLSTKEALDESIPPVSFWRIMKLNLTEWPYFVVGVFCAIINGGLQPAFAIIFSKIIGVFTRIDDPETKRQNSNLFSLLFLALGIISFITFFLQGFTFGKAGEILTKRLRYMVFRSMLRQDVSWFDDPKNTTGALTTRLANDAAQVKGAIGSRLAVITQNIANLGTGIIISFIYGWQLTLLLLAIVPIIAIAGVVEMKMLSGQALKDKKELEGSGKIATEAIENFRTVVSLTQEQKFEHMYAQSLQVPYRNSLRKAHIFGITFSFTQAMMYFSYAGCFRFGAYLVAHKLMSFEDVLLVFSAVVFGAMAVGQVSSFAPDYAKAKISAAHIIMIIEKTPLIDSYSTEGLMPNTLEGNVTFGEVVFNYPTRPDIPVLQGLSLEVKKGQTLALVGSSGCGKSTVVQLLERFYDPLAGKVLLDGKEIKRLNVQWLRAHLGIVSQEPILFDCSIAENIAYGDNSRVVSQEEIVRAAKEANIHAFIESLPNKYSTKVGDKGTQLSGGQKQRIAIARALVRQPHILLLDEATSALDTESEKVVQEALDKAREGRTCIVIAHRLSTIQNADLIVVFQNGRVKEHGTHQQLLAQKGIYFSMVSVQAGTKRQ
L-lactate dehydrogenase (Plasmodium falciparum (isolate CDC / Honduras)), sequence (Q27743 whole entry, looked up): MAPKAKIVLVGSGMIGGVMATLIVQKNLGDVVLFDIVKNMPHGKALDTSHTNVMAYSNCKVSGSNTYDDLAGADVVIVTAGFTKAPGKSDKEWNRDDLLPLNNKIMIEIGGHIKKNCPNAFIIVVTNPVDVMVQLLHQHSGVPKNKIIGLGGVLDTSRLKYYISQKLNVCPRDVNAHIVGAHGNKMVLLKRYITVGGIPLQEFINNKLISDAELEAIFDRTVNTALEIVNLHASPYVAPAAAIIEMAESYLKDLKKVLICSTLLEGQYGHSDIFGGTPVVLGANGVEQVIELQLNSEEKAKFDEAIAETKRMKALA

Row | SMILES | inhibition [1] | score [2] | rescue above control [3] | cytochrome c release ratio [4] | inhibition of aggregation [5] | glutamate uptake change [6] | inclusion score [7] | aggregation suppression score [8] | survival [9] | period change [10] | fluorescence slope change [11] | inhibition [12] | inhibition [13] | growth inhibition [14]
1 | O=C1c2ccccc2C(=O)C1c1ccccc1 | 16.8% | 0.9 | 2.74 | 0.89 | 3.03% | 6.38% | 2 | 0.588 | 8.58 (inactive) | – | – | – | – | –
2 | COc1ccc2cc3[n+](cc2c1OC)CCc1cc2c(cc1-3)OCO2 | -15.4% | 0.32 | 10.8 | 0.96 | 65.2% | 15.2% | 2 | 0.27 | 0.5 (inactive) | – | – | – | – | –
3 | CCN(CC)CCOC(=O)C(c1ccccc1)c1ccccc1 | 11.6% | 0.88 | 8.76 | 1.09 | 66.7% | 15.8% | 2 | 0.888 | 11.2 (inactive) | – | – | – | – | –
4 | COc1cc(C(=O)NCc2ccc(OCCN(C)C)cc2)cc(OC)c1OC | 17.1% | 1.06 | -0.31 | 0.61 | 75.6% | 0.14% | 2 | 0.824 | 15.8 (inactive) | – | – | – | – | –
5 | Cn1c(=O)c2c(ncn2CC(O)CO)n(C)c1=O (centres undefined) | -0.09% | 1.08 | -16.2 | 1.19 | 21.9% | 0% | 1 | 1.31 | 34 (inactive) | – | – | – | – | –
6 | CCC(Cc1c(I)cc(I)c(N)c1I)C(=O)O (centres undefined) | -9.96% | -1.24 | -0.81 | 1.14 | 1.96% | 7.36% | 2 | 0.027 | 8.83 (inactive) | – | – | – | – | –
7 | NC(=O)NC1NC(=O)NC1=O (centres undefined) | 2.28% | 1.2 | -1.57 | 0.93 | 74.6% | -8.53% | 2 | 0.815 | 26.8 (inactive) | – | – | – | – | –
8 | Oc1ccc(Cl)cc1Cc1cc(Cl)ccc1O | 7.6% | -0.49 | 0 | 0.36 | 29.6% | -22.2% | – | -0.099 | – | – | – | – | – | –
9 | COc1cc(NS(=O)(=O)c2ccc(N)cc2)ncn1 | -4.01% | 1.09 | 33.1 | 0.96 | 88.9% | 2.45% | 2 | 1.2 | 3.67 (inactive) | – | – | – | – | –
10 | Nc1ccc(S(=O)(=O)Nc2cnc3ccccc3n2)cc1 | 26.1% | 1.42 | 9.63 | 1.1 | 22.7% | 6.13% | 2 | 1.52 | 3.75 (inactive) | – | – | – | – | –
11 | Nc1ccc(S(=O)(=O)Nc2nccs2)cc1 | 6.1% | 1.37 | -1.24 | 0.85 | 66.2% | 13.7% | 2 | 1.31 | 23.3 (inactive) | – | – | – | – | –
12 | CN1C(C(=O)Nc2ccccn2)=C(O)c2sccc2S1(=O)=O | -15.4% | 0.84 | -5.04 | 1.03 | 69.7% | -15.9% | 2 | 0.632 | 5.08 (inactive) | – | – | – | – | –
13 | CC(=O)OC/C=C(C)/C=C/C=C(C)/C=C/C1=C(C)CCCC1(C)C | -4.49% | 1.02 | 0.33 | 1.12 | 85.2% | -12.9% | – | 0.917 | – | – | – | – | – | –
14 | C=CCSCC1Nc2cc(Cl)c(S(N)(=O)=O)cc2S(=O)(=O)N1 (centres undefined) | -19.5% | 0.96 | 4.12 | 0.99 | -7.48% | -15.5% | 2 | 0.983 | 6.42 (inactive) | – | – | – | – | –
15 | Cn1c([N+](=O)[O-])cnc1COC(N)=O | -0.12% | 1.29 | 8.28 | 0.98 | 44.8% | 17% | 2 | 1.36 | 19.5 (inactive) | – | – | – | – | –
16 | Oc1c(Br)cc(Br)c2cccnc12 | 46.3% | -0.06 | 10.9 | 2 | 80.3% | 4.76% | – | -0.0132 | – | – | – | – | – | –
17 | Cc1cccc(N(C)C(=S)Oc2ccc3ccccc3c2)c1 | -3.4% | -1.43 | -1.37 | 0.96 | 57.4% | -6.25% | 2 | 0.257 | 27.3 (inactive) | – | – | – | – | –
18 | Cc1cc(-c2ccccc2)nnc1NCCN1CCOCC1 | 7.39% | 1.28 | 5.33 | 1.03 | 66.7% | 4.73% | 1 | 1.11 | 17.2 (inactive) | – | – | – | – | –
19 | CCN(CC)CCOc1ccc(/C(=C(\Cl)c2ccccc2)c2ccccc2)cc1 | -2.8% | -0.01 | 11.2 | 4.67 | 46.5% | -0.41% | – | 0.524 | – | – | – | – | – | –
20 | Nc1ccc(C(=O)NCC(=O)O)cc1 | 5.11% | 1.21 | 11.2 | 1.41 | 83.6% | -9.5% | 2 | 1.33 | 1.83 (inactive) | – | – | – | – | –
21 | CCOC(=O)C(C)(C)Oc1ccc(Cl)cc1 | 24.9% and 18.3% | 0.66 and 0.84 | -9.07 and 5.03 | 0.65 and 0.84 | 70.5% and -5.88% | -11.1% and 6.19% | – | 0.624 and 0.92 | 82.4 (inactive) | -0.13 h (inactive) | – | – | – | –
22 | C/C=C(/C(=C/C)c1ccc(O)cc1)c1ccc(O)cc1 | 31.3% | 0.33 | -4.61 | 4.08 | 63.2% | -21.7% | – | 0.184 | 5.92 (inactive) | – | 10.7% (inactive) | – | – | –
23 | CN1CCC[C@@H]1CCO[C@](C)(c1ccccc1)c1ccc(Cl)cc1 | 2.42% | 1.25 | 0 | 1.13 | 76.2% | 65.2% | – | 0.9 | 6.33 (inactive) | – | 188% (active) | – | – | –
24 | Fc1ccc(C(c2ccc(F)cc2)N2CCN(C/C=C/c3ccccc3)CC2)cc1 | 11.9% | 0.72 | 11.5 | 1.24 | 27% | 9.47% | – | 1.1 | 3.67 (inactive) | -0.2 h (inactive) | 70.9% (active) | – | – | –
25 | O=C1OC(c2ccc(O)cc2)(c2ccc(O)cc2)c2ccccc21 | -3.42% | 1.29 | 8.67 | 4.22 | 70.1% | -16.5% | – | 1.31 | – | – | – | – | – | –
26 | CN(C)CCCN1c2ccccc2Sc2ccccc21 | -14.3% | 1.56 | 23.4 | 1.27 | 23.9% | 20.4% | – | 1.03 | 1.08 (inactive) | -0.355 h (inactive) | – | – | – | –
27 | CN(C)CCCN1c2ccccc2Sc2ccc(C(F)(F)F)cc21 | 30.2% | 1.13 | 19.8 | 0.7 | 76% | 10.7% | – | 1.05 | 5.42 (inactive) | -0.13 h (inactive) | – | – | – | –
28 | CN(C)CCC=C1c2ccccc2C=Cc2ccccc21 | -2.52% | 1.44 | 5.55 | 1.17 | 84.1% | -6.52% | – | 1.07 | 2.75 (inactive) | 0.095 h (inactive) | 73% (active) | – | – | –
29 | CCCCOc1ccc(C(=O)CCN2CCCCC2)cc1 | -5.19% | 1.14 | 14.1 | 0.48 | 80.3% | 1.68% | – | 1.27 | 4.92 (inactive) | – | – | – | – | –
30 | CN(Cc1cnc2nc(N)nc(N)c2n1)c1ccc(C(=O)N[C@@H](CCC(=O)O)C(=O)O)cc1 | 25.6% | 0.69 | -10.9 | 1.08 | 74.6% | 10.9% | – | 0.131 | 39.6 (inactive) | 0.835 h (inactive) | – | -2% (inactive) | 1% (inactive) | 91% (active)
